NIH3T3 tox – NIH 3T3 cell cytotoxicity | Potency, µM (highest dose often 96.7 µM), for the others: top-dose activity change, negative = cytotoxicity, hits mostly inhibitors | NIH 3T3 viability, CellTiter-Glo ATP luminescence, 48-72 h | actives 4.3% (n = 94,000); also: nearly all actives have a fitted effect of over 55% in size
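Luminescent ATP readout (CellTiter-Glo, 10 min RT) after 48 or 72 hr compound exposure of NIH 3T3 cells seeded at 400 cells/well in 1536-well format; quantitative HTS.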
FLuc inh – Photinus pyralis luciferase inhibition; actives 2.5% (n = 76,000); AID 1347043; P08659; Potency, µM (doses to about 115 µM), hits mostly inhibitors; purified P. pyralis luciferase, luminescence, biochemical; also: nearly all actives have a fitted effect of over 65% in size
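FLuc 10nM, D-luciferin 10uM, ATP 10uM, Mg acetate 10mM, Tris acetate pH 7.5, Tween/BSA; cpd qHTS; enzyme added last; CCD luminescence.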
GPT2 inh – blocks human glutamate pyruvate transaminase 2. actives 0.25% (n = 100,000). Recombinant GPT2, coupled pyruvate oxidase/HRP Amplex Red fluorescence. Q8TD30. AID 1671188. Potency, µM (series often up to 57.7 µM), without a hit: top-dose activity change, negative = inhibition, actives largely listed as inhibitors; also: nearly all actives have a fitted effect of over 60% in size
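GPT2 10ng/uL, a-KG 250uM, L-Ala 2mM, HEPES pH7.5 + 0.0001% Tween; 30 min RT. Then Amplex mix (PO/HRP/ThPP), 30 min RT dark, fluorescence. AOA 50uM used as positive control.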
HEK cytotox – HEK 293 cell cytotoxicity; HEK 293 viability, ATP luminescence (CellTiter-Glo), 48-72 h; AID 1345083; actives 6.6% (n = 94,000); Potency, µM (doses to about 115 µM), inactives show top-dose activity change, negative = cytotoxicity, actives largely listed as inhibitors; also: nearly all actives have a fitted effect of over 60% in size
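Pintool-delivered compounds were incubated with HEK 293 cells (250 cells/well) at 37 degree Celsius for 48 or 72 hr. ATP-dependent luminescence (CellTiter-Glo) then reported remaining viable cells.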
NPR1 antag – human Npr1 receptor antagonism | P16066 | HEK293 hNpr1 GloSensor cGMP, ANP-stimulated luminescence | Potency, µM (doses to about 46.3 µM), for the others: at the top dose activity change, negative = inhibition, most hits filed as inhibitors | actives 1.6% (n = 76,000); calls by dose curve; also: nearly all actives have a fitted effect of over 60% in size
Target sequence (P16066 whole entry, looked up): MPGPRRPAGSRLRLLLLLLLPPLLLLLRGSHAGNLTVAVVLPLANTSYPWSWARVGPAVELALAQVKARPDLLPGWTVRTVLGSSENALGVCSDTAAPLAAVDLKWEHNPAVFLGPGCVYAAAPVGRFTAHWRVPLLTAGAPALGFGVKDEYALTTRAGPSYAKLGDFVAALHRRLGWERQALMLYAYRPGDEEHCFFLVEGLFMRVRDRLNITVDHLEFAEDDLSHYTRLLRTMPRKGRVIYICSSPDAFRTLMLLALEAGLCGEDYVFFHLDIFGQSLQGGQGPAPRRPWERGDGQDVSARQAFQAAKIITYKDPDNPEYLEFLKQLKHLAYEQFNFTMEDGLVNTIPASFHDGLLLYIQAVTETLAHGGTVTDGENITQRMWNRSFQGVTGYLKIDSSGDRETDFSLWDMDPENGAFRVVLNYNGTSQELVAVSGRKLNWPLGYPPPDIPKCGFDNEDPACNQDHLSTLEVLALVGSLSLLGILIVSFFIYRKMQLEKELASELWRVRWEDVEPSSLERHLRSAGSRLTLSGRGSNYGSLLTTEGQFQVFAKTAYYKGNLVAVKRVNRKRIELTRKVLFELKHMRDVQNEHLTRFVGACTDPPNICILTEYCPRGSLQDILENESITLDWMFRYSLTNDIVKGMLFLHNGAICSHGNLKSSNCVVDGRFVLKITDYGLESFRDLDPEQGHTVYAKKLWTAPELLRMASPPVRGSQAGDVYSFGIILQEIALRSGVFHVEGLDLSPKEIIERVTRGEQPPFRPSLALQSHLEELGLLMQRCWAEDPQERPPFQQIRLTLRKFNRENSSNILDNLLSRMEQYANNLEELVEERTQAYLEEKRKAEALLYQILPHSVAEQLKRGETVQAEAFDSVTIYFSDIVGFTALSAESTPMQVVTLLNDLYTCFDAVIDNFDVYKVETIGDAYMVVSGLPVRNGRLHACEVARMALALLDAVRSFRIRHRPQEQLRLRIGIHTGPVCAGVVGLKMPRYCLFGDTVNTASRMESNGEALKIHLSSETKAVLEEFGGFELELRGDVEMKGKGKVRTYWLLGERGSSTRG
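HEK293 cells stably expressing human Npr1 and cGMP GloSensor pGS-40F, loaded 2 h with 2% GloSensor reagent, given compound 30 min at room temperature. Luminescence read before and 20 min after 0.1 nM hNppA.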
* = called active by the depositor; i = inactive; ? = inconclusive; · = not tested or not shown; [ ] = dose if it differs, or a comment. Rows were chosen to be rich in hits. Some 10% of all compounds tested hit in one or more screens of this group. Unless noted, calls follow the shape of the dose curve; as a rule, active = well fitted curve in the direction sought with a large enough effect; inconclusive = small, poorly fitted or top-dose-only effect, or another doubt; inactive = no such curve, though single readings can be large; an effect the other way counts as inactive or inconclusive. % is scaled to controls: 0 for no effect and ±100 for the full control effect; potency is read from the fitted curve at half-maximal effect.

SMILES	NIH3T3 tox	FLuc inh	GPT2 inh	HEK cytotox	NPR1 antag
O=C(Cc1ccccc1)N1CCC(O)(c2csc(CN3CCOCC3)n2)CC1	5%[174 µM]	i	i	i	-3%[70.6 µM]
Cc1cn2nc(C(=O)Nc3ccc(N(C)C)cc3)cc2c(N(C)Cc2ccccc2)n1	?	2.5µM*	?	?	-10%
COC[C@@H]1CN(Cc2ccc3cc[nH]c3c2)C[C@H]1c1nc(C)no1	-14%	i	i	-15%	-1%
O=C(C1CCCN1C(=O)Cc1cccc(Cl)c1)N1CCC(N2Cc3cccn3C2=O)CC1 (stereo not drawn)	-3%	·	-2%	3%	·
COc1ccccc1NC(=O)Cn1c(-c2ccc(Cl)cc2)nc(C)cc1=O	?	i	-27%	?	-15%
CN(c1cc(=O)c2ccnc(-c3ccc(O)c(F)c3)c2o1)C1CCOCC1	8.9µM*	i	?	-19%[172 µM]	-3%[70.6 µM]
Cc1cc2cc(-c3c(C)noc3C)nc(-c3ccccc3)c2o1	?	i	i	?	6%[70.6 µM]
COc1ccc(-c2cc(C[C@H]3CNCC[C@H]3CC(=O)N3CCC(Cc4ccccc4)CC3)no2)cc1	?	i	2%	?	0%
COc1ccc(Cn2c(=O)c(C(=O)NCc3ccc(C(F)(F)F)cc3)nc3cccnc32)cc1	?	·	i	?	·
CSc1ccc(C(=O)N2CC(=O)N(CC3CC3)CC(C)(C)C2)cc1	?	·	·	-7%	·
Cc1cccc(-c2nc3ccc(C(=O)NCCc4ccccc4)cc3o2)n1	?	·	-12%[88.5 µM]	100µM*	·
O=C(NCC1CN(C(=O)Cc2ccc(OC(F)(F)F)cc2)CC12CN(c1ccccc1)C2)Nc1ccccc1 (stereo not drawn)	28µM*	i	i	?	-8%
CC(=O)NC1(C)CCN(Cc2ccc(-c3ccccc3OCc3ccccc3)cc2)C1 (stereo not drawn)	32µM*	?	4%[88.5 µM]	32µM*	-4%[70.6 µM]
COc1ccc(Nc2ccnc(N3CCN(C(=O)Cc4cccc(Cl)c4)CC3)n2)cc1	28µM*	·	-6%	?	·
COc1ccccc1CNC(=O)C1CCCN1Cc1ccc(-c2cc(C)cc(C)c2)cc1 (stereo not drawn)	40µM*	·	2%	40µM*	·
Cc1cnc(CC2CCN(C(=O)COc3ccc(F)cc3)CC2)n1Cc1ccc(F)cc1	?	i	1%	?	2%
O=C1Nc2ccccc2CC12CCCN2Cc1ccc(C(F)(F)F)cc1 (stereo not drawn)	?	·	-13%	45µM*	·
CN(Cc1ncc[nH]1)c1ccc(-c2nc(CCCc3ccccc3)no2)cn1	?	?	-12%	45µM*	?
Cc1ccc(Nc2ccnc(N3CCC(NC(=O)C4CCCC4)CC3)n2)cc1	?	·	i	?	·
O=C(Nc1cnc(-c2ccc(Cl)cc2)nc1)c1ccccc1F	2%	0.79µM*	3%	-9%	-23%
CCc1ccc(N2CC(c3noc(-c4ccc5ncccc5c4)n3)CC2=O)cc1 (stereo not drawn)	?	i	3%	?	-22%
CN1c2cc(C(=O)Nc3ccc(OC(F)(F)F)cc3)ccc2C(=O)N2CCCCCC21 (stereo not drawn)	?	?	-5%	?	?
CC(C)c1ccc(CC(=O)N2CCCc3ncc(C(=O)N4CCCC[C@@H]4c4ccccc4)cc32)cc1	?	i	-4%	?	-22%
COCCN1C[C@H]2COc3ccccc3[C@H]2N(C(=O)COc2ccccc2)CCC1=O	?	·	·	-13%	·
O=C(NC1CCN(c2cc(-c3ccc(Cl)cc3)[nH]n2)CC1)c1ccc2[nH]ccc2c1	35µM*	i	i	40µM*	-22%
SMILES	NIH3T3 tox	FLuc inh	GPT2 inh	HEK cytotox	NPR1 antag
COC(=O)c1cn([C@H]2CO[C@H]3[C@@H]2OC[C@@H]3NC(=O)NCc2ccccc2)nn1	?	?	3%[88.5 µM]	-21%[172 µM]	-10%[70.6 µM]
COCC(=O)NC1CCC12CCN(C(=O)C1CCOCC1)CC2 (stereo not drawn)	-13%	i	3%	-11%	5%
O=C(NCCc1ccccn1)c1ccc(OC2CCNCC2)nc1	?	7.9µM*	i	?	?
CC(C)C[C@@H]1N[C@H](C(=O)NCCN(C)C)Cc2cn(CC3CC3)c3cccc1c23	32µM*	i	4%[88.5 µM]	32µM*	-1%[70.6 µM]
Cc1nn2c(c1-c1cccc3cn[nH]c13)N(C(=O)Cc1ccccc1)CCC2	45µM*	i	i	-26%[172 µM]	-25%[70.6 µM]
O=C(c1cc(CN2CCOCC2)on1)N1CCC2(CC1)NCCc1c2[nH]c2ccccc12	-25%	i	1%	32µM*	8%
Cc1ccc(Nc2ccnc(N3CCC(NC(=O)Cc4cccc(Cl)c4)CC3)n2)cc1	18µM*	·	i	25µM*	·
O=C(NCc1ccc(F)cc1F)C1CCN(C(=O)c2ncn3c2COC(c2ccc(F)cc2)C3)CC1 (stereo not drawn)	-17%	?	3%	-9%	-12%
CN(Cc1nnc(C(=O)N2CCC[C@@H]2c2cccc(F)c2)n1-c1ccccc1)c1ccccc1	?	i	i	?	-3%
COc1ccc(F)cc1-c1cccc(C(=O)NCC(=O)NCCc2ccccc2)c1	-27%	·	·	?	·
O=C(O)CCn1ncc2cc(OC3CCN(C(=O)OC4CCCC4)CC3)ccc21	?	?	4%[88.5 µM]	-13%[172 µM]	1%[70.6 µM]
O=C1Nc2ccc(-c3cccc(C(F)(F)F)c3)cc2C(=O)N2CCN(C(=O)C3CCNCC3)C[C@H]12	-21%	i	-3%	-14%	4%
COc1cccc(-c2ccc(NC(=O)C3CCCN3Cc3cnn(C)c3)cc2)c1 (stereo not drawn)	?	i	1%	45µM*	-1%
CCc1noc(CC2CCOC3(CCN(S(=O)(=O)c4c(C)cc(C)cc4C)CC3)C2)n1 (stereo not drawn)	?	i	-16%	?	?
c1ccc2oc([C@H]3CCN(C4CCOCC4)C3)nc2c1	i	79µM*	i	-13%[230 µM]	-3%[70.6 µM]
O=C(NCCc1ccncc1)c1cccnc1OC1CCNCC1	i	i	i	-3%	-8%
Cn1cc(CN2CCN3C(=O)N(C4CCOCC4)C[C@H]3C2)cn1	i	i	-8%[88.5 µM]	-2%[172 µM]	5%[70.6 µM]
COc1cccc(-c2cc(C3CCN(C(=O)NC4CCCC4)CC3)[nH]n2)c1	-16%	i	i	?	-22%
OCC(CO)(CO)NCC(O)Cn1c2ccc(Cl)cc2c2cc(Cl)ccc21 (stereo not drawn)	·	·	-6%	·	·
COc1cccc2c1C(=O)c1c(O)c3c(c(O)c1C2=O)C[C@@](O)(C(=O)CO)C[C@@H]3O[C@H]1C[C@H](N)[C@H](OC2CCCCO2)[C@H](C)O1 (stereo partly drawn)	·	·	3.1µM*	·	·

Assay outcomes (PubChem)
